# Records with an inconclusive call do not appear. Activity calls are given as the source filed them. The calls were made as follows, unless noted: active = hit-call score of the fitted dose curve at least 0.9, where 1 is the maximum; inactive = score below 0.9.
# Experiments:
# [1] = ATG_TAL_CIS: Attagene CIS-FACTORIAL HepG2 Assay for human TAL Basal Promoter (AID 2282966); conditions: HepG2 Attagene cis-factorial TAL promoter reporter; actives raise or lower the signal;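 also: background control endpoint measuring basal TAL promoter reporter mRNA not a specific factor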
# How it was run: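 Basal-promoter background-control endpoint from a multiplexed HepG2 reporter panel. Cells were exposed 24 h, then reporter mRNA was read by RT-PCR/CE fluorescence and fitted in both directions relative to DMSO.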
# [2] = ATG_TGFb_CIS: Attagene CIS-FACTORIAL HepG2 Assay for human Transforming Growth Factor (TGF) (AID 2282967); conditions: HepG2 Attagene CIS TGFb reporter, mRNA transcription; actives raise or lower the signal
# How it was run: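 Transcript-level reporter readout: HepG2 transfectants, 24 h exposure, RNA to cDNA, reporter-specific PCR, fluorescent primer extension, capillary sizing against ROX standards. Gain- or loss-of-signal relative to DMSO.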
# [3] = ATG_VDRE_CIS: Attagene CIS-FACTORIAL HepG2 Assay for human Vitamin D Receptor Element (VDRE) (AID 2282968); conditions: HepG2 VDRE cis-reporter transcription, actives raise or lower the signal
# How it was run: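 Transient MRTU transfection of HepG2, 24 h compound exposure. Readout: reporter transcripts via RT-PCR and capillary electrophoresis, fluorescence. Bidirectional fit vs DMSO.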
# [4] = molecular target: X-box-binding protein 1 (Homo sapiens) (UniProt P17861); test: ATG_Xbp1_CIS: Attagene CIS-FACTORIAL HepG2 Assay for human X-box Binding Protein 1 (XBP1) (AID 2282972); conditions: HepG2 XBP1 cis-element reporter, Attagene multiplex; actives raise or lower the signal
# How it was run: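 Changes in reporter transcript abundance, read by RT-PCR and capillary electrophoresis, reflect endogenous transcription factor activity. Transfected HepG2 cells received compound for 24 hours; DMSO defined baseline for bidirectional analysis.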
# [5] = ATG_M_19_TRANS: Attagene TRANS-FACTORIAL HepG2 Assay for M19 Transcription Factor (Internal Marker) (AID 2282974; active = hit-call score of the fitted dose curve at least 0.9, where 1 is the maximum); conditions: HepG2 Attagene TRANS-FACTORIAL M19 internal marker reporter
# How it was run: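 After transfection of HepG2 with GAL4-UAS-driven reporter constructs, cells are dosed for 24 h. Total RNA is reverse-transcribed, reporter sequences PCR-amplified and labelled, then HpaI-digested and sized by capillary electrophoresis.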
# [6] = molecular target: Estrogen receptor (Homo sapiens) (UniProt P03372); test: ATG_ERa_TRANS: Attagene TRANS-FACTORIAL HepG2 Assay for human Estrogen Receptor alpha (ERa) (AID 2282970; active = hit-call score of the fitted dose curve at least 0.9, where 1 is the maximum); conditions: HepG2 Attagene TRANS ERa GAL4 reporter, mRNA
# How it was run: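 Gal4-fusion ERa transactivation, measured as reporter transcript level in transiently transfected HepG2 cells. Exposure 24 h; RT-PCR plus capillary electrophoresis with fluorescence detection.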
# [7] = ATG_GAL4_TRANS: Attagene TRANS-FACTORIAL HepG2 Assay for GAL4 (Internal Marker) (AID 2282976; active = hit-call score of the fitted dose curve at least 0.9, where 1 is the maximum); conditions: HepG2 Attagene TRANS GAL4 internal marker reporter
# How it was run: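 Background-control readout: GAL4-UAS reporter transcript in transiently transfected HepG2 cells after 24 h compound exposure. Measured by RT-PCR, 6-FAM primer extension, HpaI digest and capillary electrophoresis; gain-of-signal fit versus DMSO.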
# [8] = molecular target: Estrogen-related receptor gamma (Homo sapiens) (UniProt P62508); test: ATG_ERRg_TRANS: Attagene TRANS-FACTORIAL HepG2 Assay for human Estrogen-Related Receptor gamma (ERRg) (AID 2282977; active = hit-call score of the fitted dose curve at least 0.9, where 1 is the maximum;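 also: hits increase reporter signal over DMSO so potencies reflect activators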); conditions: HepG2 Attagene TRANS reporter, ERRg transactivation
# How it was run: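 Readout: fluorescent reporter-mRNA fragments resolved by capillary electrophoresis after RT-PCR and HpaI cut. Cells: transiently transfected HepG2 carrying GAL4-UAS reporters driven by exogenous NR-Gal4 chimeras, dosed 24 h. Activity fitted upward relative to DMSO baseline.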
# [9] = molecular target: Steroid hormone receptor ERR1 (Homo sapiens) (UniProt P11474); test: ATG_ERRa_TRANS: Attagene TRANS-FACTORIAL HepG2 Assay for human Estrogen-Related Receptor alpha (ERRa) (AID 2282971; active = hit-call score of the fitted dose curve at least 0.9, where 1 is the maximum); conditions: HepG2 Attagene TRANS reporter, ERRa transactivation
# How it was run: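 HepG2 cells transiently transfected with GAL4-UAS reporter units and chimeric NR-Gal4 constructs; after 24 hour compound incubation, reporter mRNA quantified by RT-PCR, fluorescent labelling and capillary electrophoresis, gain of signal versus DMSO.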
# Chain of X-box-binding protein 1 (Homo sapiens) (P17861 whole entry, looked up): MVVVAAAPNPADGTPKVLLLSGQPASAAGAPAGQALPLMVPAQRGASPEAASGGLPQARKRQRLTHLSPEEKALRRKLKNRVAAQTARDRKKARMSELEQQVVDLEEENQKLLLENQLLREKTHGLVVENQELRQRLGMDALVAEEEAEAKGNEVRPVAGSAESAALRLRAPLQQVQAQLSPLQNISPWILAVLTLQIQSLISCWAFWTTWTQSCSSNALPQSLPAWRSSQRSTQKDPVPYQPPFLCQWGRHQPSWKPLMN
# Chain of Steroid hormone receptor ERR1 (Homo sapiens) (P11474 whole entry, looked up, the tested form may be a part): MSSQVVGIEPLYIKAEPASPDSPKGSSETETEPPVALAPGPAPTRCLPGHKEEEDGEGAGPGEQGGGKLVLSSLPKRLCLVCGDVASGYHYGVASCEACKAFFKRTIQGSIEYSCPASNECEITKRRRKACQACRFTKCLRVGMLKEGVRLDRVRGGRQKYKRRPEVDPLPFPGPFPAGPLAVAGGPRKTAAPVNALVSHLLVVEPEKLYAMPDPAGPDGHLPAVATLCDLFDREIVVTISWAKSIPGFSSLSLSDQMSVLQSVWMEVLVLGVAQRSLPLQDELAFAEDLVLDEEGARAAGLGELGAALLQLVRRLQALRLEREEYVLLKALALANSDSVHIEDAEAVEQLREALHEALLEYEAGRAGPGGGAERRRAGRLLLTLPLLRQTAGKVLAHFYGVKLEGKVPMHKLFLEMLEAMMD
# Chain of Estrogen-related receptor gamma (Homo sapiens) (P62508 whole entry, looked up, the tested form may be a part): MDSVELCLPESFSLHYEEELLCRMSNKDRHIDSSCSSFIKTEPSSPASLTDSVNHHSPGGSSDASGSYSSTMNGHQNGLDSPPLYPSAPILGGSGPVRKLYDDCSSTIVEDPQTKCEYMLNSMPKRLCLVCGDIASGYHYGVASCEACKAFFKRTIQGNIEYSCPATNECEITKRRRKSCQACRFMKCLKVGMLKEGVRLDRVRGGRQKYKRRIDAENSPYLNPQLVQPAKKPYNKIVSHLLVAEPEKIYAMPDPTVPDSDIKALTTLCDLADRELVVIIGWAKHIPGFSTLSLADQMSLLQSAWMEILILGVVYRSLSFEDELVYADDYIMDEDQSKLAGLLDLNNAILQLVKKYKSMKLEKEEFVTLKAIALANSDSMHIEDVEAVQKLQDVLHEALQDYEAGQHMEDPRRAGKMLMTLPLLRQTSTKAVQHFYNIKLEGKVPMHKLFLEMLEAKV
# Chain of Estrogen receptor (Homo sapiens) (P03372 whole entry, looked up, the tested form may be a part): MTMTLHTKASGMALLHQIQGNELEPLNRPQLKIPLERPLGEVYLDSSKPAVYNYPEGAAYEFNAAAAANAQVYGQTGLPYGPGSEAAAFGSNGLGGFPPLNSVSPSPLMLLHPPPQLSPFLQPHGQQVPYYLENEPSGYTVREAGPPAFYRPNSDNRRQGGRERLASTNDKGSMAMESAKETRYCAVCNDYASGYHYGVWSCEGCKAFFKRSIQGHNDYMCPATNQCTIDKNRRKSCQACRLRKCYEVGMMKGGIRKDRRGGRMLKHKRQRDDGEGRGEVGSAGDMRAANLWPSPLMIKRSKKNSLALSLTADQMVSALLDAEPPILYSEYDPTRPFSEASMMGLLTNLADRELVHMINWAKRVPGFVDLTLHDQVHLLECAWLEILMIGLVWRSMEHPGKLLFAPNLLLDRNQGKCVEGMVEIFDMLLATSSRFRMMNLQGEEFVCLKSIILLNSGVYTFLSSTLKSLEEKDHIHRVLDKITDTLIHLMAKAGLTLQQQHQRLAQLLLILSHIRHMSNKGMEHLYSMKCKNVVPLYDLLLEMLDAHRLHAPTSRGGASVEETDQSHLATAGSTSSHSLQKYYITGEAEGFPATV
compound,measurement,setting,value
Cc1ccc(O)cc1,outcome,[1],inactive
same,outcome,[2],inactive
same,outcome,[3],inactive
same,outcome,[4],inactive
CC[C@H]1OC(=O)[C@H](C)[C@@H](O[C@H]2C[C@@](C)(OC)[C@@H](O)[C@H](C)O2)[C@H](C)[C@@H](O[C@@H]2O[C@H](C)C[C@H](N(C)C)[C@H]2O)[C@](C)(O)C[C@@H](C)C(=O)[C@H](C)[C@@H](O)[C@]1(C)O,outcome,[1],inactive
same,outcome,[2],inactive
same,outcome,[3],inactive
same,outcome,[4],inactive
Cc1c(-c2cccnc2)c2ccccc2n1CCCCC(=O)O,outcome,[1],inactive
same,outcome,[2],inactive
same,outcome,[3],inactive
same,outcome,[4],inactive
same,outcome,[5],inactive
CC1=CC(=O)CC(C)(C)C1,outcome,[1],inactive
same,outcome,[2],inactive
same,outcome,[3],inactive
same,outcome,[4],inactive
same,outcome,[5],inactive
CCCC(=O)OCC,outcome,[1],inactive
same,outcome,[2],inactive
same,outcome,[3],inactive
same,outcome,[4],inactive
same,outcome,[5],inactive
CCCCC(CC)COC(=O)CCCCCCCCC(=O)OCC(CC)CCCC (stereo not given),outcome,[1],inactive
same,outcome,[2],inactive
same,outcome,[3],inactive
same,outcome,[4],inactive
same,outcome,[5],inactive
O=C(O)c1cccc(Oc2ccccc2)c1,outcome,[1],inactive
same,outcome,[2],inactive
same,outcome,[3],inactive
same,outcome,[6],inactive
same,outcome,[7],inactive
CCc1cc(SCc2sc(-c3ccc(C(F)(F)F)cc3)nc2CN2CCN(c3ccc(OC)cc3)CC2)ccc1OCC(=O)O,outcome,[1],inactive
same,outcome,[2],inactive
same,AC50,[3],16.5 µM (active)
same,AC50,[4],8.03 µM (active)
same,outcome,[8],inactive
O=C(CCCCCCCCc1cccnc1)N1CCC(C=C(c2ccccc2)c2ccccc2)CC1,outcome,[1],inactive
same,outcome,[2],inactive
same,AC50,[3],1.85 µM (active)
same,outcome,[9],inactive
same,AC50,[4],3.5 µM (active)
CC(C)(O)c1coc(S(=O)(=O)NC(=O)Nc2c3c(cc4c2CCC4)CCC3)c1,outcome,[1],inactive
same,outcome,[2],inactive
same,AC50,[3],44.5 µM (active)
same,outcome,[4],inactive
same,outcome,[5],inactive
same,outcome,[7],inactive
CCCN(C1CCN(C(=O)C2CCNCC2)CC1)[C@@H]1CCc2ccc(OC)cc2C1,outcome,[1],inactive
same,outcome,[2],inactive
same,outcome,[3],inactive
same,outcome,[9],inactive
same,outcome,[5],inactive
CNS(=O)(=O)c1cc(C(=O)N2CCC(CCN3C4CCC3CC(n3c(C)nc5ccccc53)C4)(c3cccc(F)c3)CC2)c(Cl)cc1F (stereo not given),outcome,[1],inactive
same,outcome,[2],inactive
same,AC50,[3],5.14 µM (active)
same,outcome,[4],inactive
same,outcome,[5],inactive
same,outcome,[7],inactive
CN(C)c1ccc(Cc2ccc(N(C)C)cc2)cc1,outcome,[1],inactive
same,AC50,[2],130 µM (active)
same,AC50,[3],25.8 µM (active)
same,outcome,[9],inactive
same,outcome,[4],inactive
same,outcome,[8],inactive
CC(C)=CCC/C(C)=C/CO,outcome,[1],inactive
same,outcome,[2],inactive
same,outcome,[3],inactive
same,outcome,[4],inactive
CC(=O)OC[C@H]1O[C@@](COC(C)=O)(O[C@H]2O[C@H](COC(C)=O)[C@@H](OC(C)=O)[C@H](OC(C)=O)[C@H]2OC(C)=O)[C@@H](OC(C)=O)[C@@H]1OC(C)=O,outcome,[1],inactive
same,outcome,[2],inactive
same,outcome,[3],inactive
same,outcome,[4],inactive
same,outcome,[7],inactive
O=C(O)CCN(C1(C(=O)NO)CCCC1)S(=O)(=O)c1ccc(Oc2ccc(F)cc2)cc1,outcome,[1],inactive
same,outcome,[2],inactive
same,outcome,[3],inactive
same,outcome,[4],inactive
same,outcome,[5],inactive
